{"source": "ChEMBL document CHEMBL4513160", "about": "“CO-ADD screening of MMV (CH) - Small Polar Library”", "note": "Hit rate of the full screen: of about 18,000 compounds, fewer than 10 showed an effect of 50% or more. These entries were drawn from the full list.", "data": [{"system": "Pseudomonas aeruginosa", "test": "Antibacterial activity against Pseudomonas aeruginosa PAO397 [PAO1 d(mexAB-oprM) d(mexCD-oprJ) d(mexEF-oprN) d(mexJKL) d(mexXY) d(opmH)] (CO-ADD:GN_211); MIC in CAMBH media using NBS plates, by OD(600)", "format": "functional", "details": "Concentration 300 ug.mL-1, ASSAY_TEST Inhibition of Bacterial Growth, detection method Absorption (OD600), MEDIA CAMHB, plate type 384well, CORNING #3640, time 18 hr", "units": {"Inhibition": "%"}, "values": [{"smiles": "Cn1nc(C(=O)NCc2cc(Cl)ccn2)ccc1=O", "Inhibition": -9.69}, {"smiles": "NC1CC(c2cc(NCC[C@H]3CCCN3)ncn2)C1", "note": "(stereo partly drawn)", "Inhibition": 15.98}, {"smiles": "CC(=O)NCc1cn2c(C)cccc2n1", "Inhibition": -5.3}, {"smiles": "COc1ccc(CNC(=O)C2=COCCO2)cc1OC", "Inhibition": 2.02}, {"smiles": "Cc1cc(NC(=O)NCC2CCN(CCO)CC2)no1", "Inhibition": 13.32}, {"smiles": "CC1CCN(C(=O)NCCS(=O)(=O)C(C)(C)C)C1", "note": "(stereo not drawn)", "Inhibition": 10.36}, {"smiles": "CCC[C@H]1CN(C(=O)c2csc(NC)n2)C[C@@H]1N", "Inhibition": 2.64}, {"smiles": "O=C(CN1CCNC(=O)C1)NCCOc1ccccc1", "Inhibition": 25.17}, {"smiles": "Cc1cc(NC(=O)Nc2ccccn2)n(C)n1", "Inhibition": 4.35}, {"smiles": "CN1N=C(C(=O)Nc2ccc(Cl)cn2)CCC1=O", "Inhibition": 8.23}, {"smiles": "Cc1csc(N2CCCN(C(=O)c3cnsn3)CC2)n1", "Inhibition": -3.72}, {"smiles": "CCNc1ncc(C(=O)N[C@@H]2CC[C@@H](N)C2)cn1", "Inhibition": 21.83}, {"smiles": "Cc1c(NC(=O)c2cnccn2)cccc1C(N)=O", "Inhibition": 2.03}, {"smiles": "CC(C)c1cccc(S(=O)(=O)N2CCCC2CN)c1", "note": "(stereo not drawn)", "Inhibition": -46.42}, {"smiles": "Cc1ncccc1CN1CCCCC1(C)C(N)=O", "note": "(stereo not drawn)", "Inhibition": -20.64}, {"smiles": "NC1CCN(S(=O)(=O)C2CC2)CC1", "Inhibition": 17.98}, {"smiles": "CC(C)n1cc(C(=O)NCCN(C)S(C)(=O)=O)cn1", "Inhibition": 17.41}, {"smiles": "CCCOc1cccc(NCCCS(C)(=O)=O)c1", "Inhibition": 1.09}, {"smiles": "O=C(NC1CC1)c1n[nH]c2ccccc12", "Inhibition": -5.33}, {"smiles": "CCC(=O)N1CCCN(c2ccncc2Cl)CC1", "Inhibition": -2.88}, {"smiles": "CC(=O)NC(C(=O)Nc1cccc(C)n1)C(C)C", "note": "(stereo not drawn)", "Inhibition": -8.54}, {"smiles": "CC(C#N)CNC(=O)c1c(O)cc(F)cc1F", "note": "(stereo not drawn)", "Inhibition": 13.91}, {"smiles": "O=C(Cn1cc(Br)cn1)NC1CCc2nccn2C1", "note": "(stereo not drawn)", "Inhibition": -4.73}, {"smiles": "CC(C)(C)SCC(=O)Nc1ccc(CS(N)(=O)=O)cc1", "Inhibition": -2.55}, {"smiles": "Nc1ncccc1CN1CCc2ccccc2CC1", "Inhibition": 7.61}, {"smiles": "COc1ccc(C(N)c2ccncc2)cc1", "note": "(stereo not drawn)", "Inhibition": -28.12}, {"smiles": "CN1Cc2cccn2CC1CNC(=O)NC1CCCC1", "note": "(stereo not drawn)", "Inhibition": -13.25}, {"smiles": "CCc1cccc(S(=O)(=O)N2CC[C@H](N)C2)c1", "Inhibition": -15.97}, {"smiles": "CC1CCCN(Cc2cc(=O)n(C)c(=O)n2C)C1", "note": "(stereo not drawn)", "Inhibition": 8.23}, {"smiles": "CCC(C)NC(=O)N1CCCN(C2CC2)CC1", "note": "(stereo not drawn)", "Inhibition": 16.96}, {"smiles": "CCOCC(=O)N(C)Cc1cccc2cnccc12", "Inhibition": -38.69}, {"smiles": "CCn1ccc(C(=O)NCc2ccco2)n1", "Inhibition": 2.87}, {"smiles": "C=C(C)CN1CCC(NC(=O)NC2CC2)CC1", "Inhibition": -6.54}, {"smiles": "CS(=O)(=O)NC(c1ccc(F)cc1)c1cccnc1", "note": "(stereo not drawn)", "Inhibition": -27.51}, {"smiles": "Cn1cccc1CNCCNC(=O)c1ccn[nH]1", "Inhibition": -19.28}, {"smiles": "COc1ccc(-c2cncc(N)c2)cc1CO", "Inhibition": -5.49}, {"smiles": "O=C(NCc1nnc2n1CCC2)Nc1cn[nH]c1", "Inhibition": 21.21}, {"smiles": "CC(O)CN(C)c1ncc(Br)cn1", "note": "(stereo not drawn)", "Inhibition": -40.03}, {"smiles": "COCCNC(=O)CN1CCC2(CC1)OCCO2", "Inhibition": 24.44}, {"smiles": "CC(C)OCC(O)CN1CCc2ccc(O)cc2C1", "note": "(stereo not drawn)", "Inhibition": -14.27}, {"smiles": "CNc1ccc(N2CCOCC2)nc1", "Inhibition": -26.42}, {"smiles": "CCn1cnnc1CNC(=O)c1cccc(N(C)C)c1", "Inhibition": -1.56}, {"smiles": "CC1COCCN1Cc1cn2ccccc2n1", "note": "(stereo not drawn)", "Inhibition": 15.25}, {"smiles": "CN(c1ccccc1C(N)=O)S(=O)(=O)c1cccs1", "Inhibition": -71.82}, {"smiles": "O=C1CC(N2CCN(Cc3ccccc3)CC2)C(=O)N1", "note": "(stereo not drawn)", "Inhibition": -12.59}, {"smiles": "N#Cc1ncc(Cl)cc1Cl", "Inhibition": 28.39}, {"smiles": "NC(=O)CCC1CCNCC1", "Inhibition": -8.79}, {"smiles": "OC(CNc1ncc(Cl)cc1F)CN1CCOCC1", "note": "(stereo not drawn)", "Inhibition": 11.06}, {"smiles": "Cc1ccc(C(=O)NCCNC(=O)c2ccco2)cc1", "Inhibition": -53.65}, {"smiles": "c1ccc2[nH]c(NCC3CCCO3)nc2c1", "note": "(stereo not drawn)", "Inhibition": -27.33}, {"smiles": "CCN1CCN(CC(=O)Nc2ccc(C)cc2C)CC1", "Inhibition": -4.07}, {"smiles": "CCCNC(=O)C1CCN(c2ncccc2C#N)CC1", "Inhibition": -18.27}, {"smiles": "Cc1cc(N(C)C)nc(N2CCCC2C(=O)N(C)C)n1", "note": "(stereo not drawn)", "Inhibition": -8.5}, {"smiles": "CCNC(=O)CSc1nc(C)c(C)n1CCOC", "Inhibition": 3.04}, {"smiles": "Nc1ccc(CN2CCN(CC(F)(F)F)CC2)cn1", "Inhibition": -9.81}, {"smiles": "COCCN(C)C(=O)Nc1cccc(C)n1", "Inhibition": -9.37}, {"smiles": "CC(C)(C)C(=O)Nc1ccc(N2CCNC(=O)C2)cc1", "Inhibition": 7.8}, {"smiles": "N[C@@H]1CC[C@@H]1NC(=O)CCn1cc(Cl)cn1", "Inhibition": -25.34}, {"smiles": "COc1cccc(CN(C)CCN(C)C)c1OC", "Inhibition": 12.2}, {"smiles": "NCc1cc2c([nH]c1=O)CCCC2", "Inhibition": 4.51}, {"smiles": "COc1ccccc1OCC(C)N", "note": "(stereo not drawn)", "Inhibition": 15.24}, {"smiles": "NC(=O)NCC1CCN(Cc2ccccc2)C1", "note": "(stereo not drawn)", "Inhibition": -16}, {"smiles": "CC(C)CC(NCCS(C)(=O)=O)c1ccccn1", "note": "(stereo not drawn)", "Inhibition": 6.01}, {"smiles": "N#CCSCC(=O)NCc1ccccc1F", "Inhibition": -29.21}, {"smiles": "N#Cc1ccc(OC2CCNC2)nc1", "note": "(stereo not drawn)", "Inhibition": 1.63}, {"smiles": "CCOc1cccc(NC(=O)c2ccc(C)[nH]c2=O)n1", "Inhibition": 14.98}, {"smiles": "NC(=O)CN1CCC(NC(=O)c2cc(Br)c[nH]2)CC1", "Inhibition": 14.11}, {"smiles": "CN(C(=O)COCC1CC1)c1nc2ccccc2n1C", "Inhibition": 4.52}, {"smiles": "Cc1cc(NC(=O)CCn2ccnc2)no1", "Inhibition": 1.69}, {"smiles": "CC(C)c1ccn(CC(=O)NC2CC2)n1", "Inhibition": 1.75}, {"smiles": "Cc1ccc(NC(=O)NC2(CCO)CCOCC2)s1", "Inhibition": -4.26}, {"smiles": "COc1ccc2c(c1)[C@@H](O)CCC2", "Inhibition": -31.22}, {"smiles": "Cc1cccc(CNCCS(=O)(=O)N2CCOCC2)c1", "Inhibition": -1.09}, {"smiles": "NC1CC(=O)c2ccccc21", "note": "(stereo not drawn)", "Inhibition": 4.06}, {"smiles": "Cc1nn(C)c(C)c1CCC(=O)NC1CCCNC1=O", "note": "(stereo not drawn)", "Inhibition": 6.16}, {"smiles": "Cn1nc(C(=O)Nc2nc(CC(N)=O)cs2)ccc1=O", "Inhibition": 12.8}, {"smiles": "Cc1cc(C)n(-c2ccc(C(=O)NC(C)(C)C)cn2)n1", "Inhibition": 9.83}, {"smiles": "COc1cc(F)c(S(=O)(=O)N(C)CC(N)=O)cc1OC", "Inhibition": 33.48}, {"smiles": "CN1CCOC(C(=O)Nc2ncc(Cl)s2)C1", "note": "(stereo not drawn)", "Inhibition": -8.17}, {"smiles": "c1cn(-c2cc(N3CCSCC3)ncn2)cn1", "Inhibition": 8.05}, {"smiles": "O=C(c1cccc(-n2cccn2)n1)N1CCCC1", "Inhibition": 17.03}, {"smiles": "CC(C)NC(=O)CNC(=O)c1cc2cc(F)ccc2[nH]1", "Inhibition": -6.73}, {"smiles": "O=C(CCCc1nccs1)NCC(=O)N1CCCCC1", "Inhibition": -6.34}]}]}
